“And” between values parts separate entries of the source, which are not always exact repeats. Equal entries are not always repeated. The source made the active and inactive calls.
Experiments:
[1] = test system: PRMT1 (protein arginine N-methyltransferase 1); test: small molecules binding arginine methyltransferase PRMT1 – biochemical, small-molecule microarray, 635 nm fluorescence, primary screen (AID 1088); conditions: higher = more signal;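 note: binding of Prmt1 protein to compounds spotted on small-molecule microarray slides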
[2] = growth effects on S. cerevisiae YJM789 – YJM789 clinical isolate, OD600, 24 h, basal, primary screen (AID 1089); conditions: higher = more signal, called active from +8 up or from −8 down unless noted;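 note: growth of clinical yeast isolate S. cerevisiae YJM 789 seeded 1000 cells per well; test concentration not given here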
[3] = S. pombe growth modifiers, basal conditions – strain 972, OD600, 24 h, no modulator, primary screen (AID 1090);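 note: basal condition with compound alone and no growth modifier present; test concentration not given here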; conditions: S. pombe 972 growth; higher = more signal, called active from +8 up or from −8 down unless noted
[4] = budding yeast growth modifiers under rapamycin – strain BY4716, OD600, 96 h, primary screen (AID 1091); note: test concentration not given here; conditions: S. cerevisiae BY4716 + rapamycin; higher = more signal, called active from +8 up or from −8 down unless noted
[5] = biological target: Torsin-1A-interacting protein 2 (Homo sapiens) (UniProt Q8NFQ8); test: small molecules binding lysate-expressed LULL1 – cell lysate, human LULL1 lysate, 635/667 nm fluorescence, primary screen (AID 1092); conditions: small-molecule microarray, hLULL1 lysate binding, 635 nm fluorescence; higher = more signal;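 note: probe is lysate of COS7 cells overexpressing human LULL1; score merges per-feature 667 nm fluorescence with signal-to-noise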
Sequence of Torsin-1A-interacting protein 2 (Homo sapiens) (Q8NFQ8 whole entry, looked up): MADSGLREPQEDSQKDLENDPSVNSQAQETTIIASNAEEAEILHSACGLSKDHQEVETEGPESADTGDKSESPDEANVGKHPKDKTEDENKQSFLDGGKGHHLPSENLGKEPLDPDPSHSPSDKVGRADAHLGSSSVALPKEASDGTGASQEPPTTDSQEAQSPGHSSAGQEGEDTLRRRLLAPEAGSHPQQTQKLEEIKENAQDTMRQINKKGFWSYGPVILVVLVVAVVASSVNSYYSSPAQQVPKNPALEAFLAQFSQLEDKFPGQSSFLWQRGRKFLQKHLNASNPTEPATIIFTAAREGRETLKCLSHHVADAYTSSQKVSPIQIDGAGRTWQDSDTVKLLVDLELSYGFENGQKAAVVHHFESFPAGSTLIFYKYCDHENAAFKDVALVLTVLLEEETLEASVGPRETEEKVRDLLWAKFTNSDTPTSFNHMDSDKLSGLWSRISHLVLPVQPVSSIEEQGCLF

[6] = optical density change of DRC41 E. coli – strain DRC41, OD650, 24 h, E. coli filamentation project, primary screen (AID 1093);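 note: MC1000 strain lacking acrAB efflux and sulA so SOS filamentation is blocked; test concentration not given here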; conditions: E. coli DRC41 growth; higher = more signal, called active from +8 up or from −8 down unless noted
[7] = probe aLefty2 binding to arrayed compounds – biochemical, biotinylated probe, 635/667 nm fluorescence, primary screen (AID 1094); conditions: higher = more signal; small-molecule microarray, probe aLefty2, fluorescence unless noted;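 note: score merges spot fluorescence near 667 nm with spot signal-to-noise ratio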
[8] = test system: Noggin (protein binding on small-molecule microarray); test: small molecules binding Noggin protein – biochemical, 635/667 nm fluorescence, primary screen (AID 1095); conditions: 635 nm fluorescence, higher = more signal;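 note: score merges 667 nm feature fluorescence with signal to noise over triplicate slides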
[9] = biological target: Neurogenic locus notch homolog protein 3 (Homo sapiens) (UniProt Q9UM47); test: small molecules binding NOTCH3 protein – biochemical, 635/667 nm fluorescence, primary screen (AID 1096); conditions: small-molecule microarray, 635 nm fluorescence, higher = more signal
Sequence of Neurogenic locus notch homolog protein 3 (Homo sapiens) (Q9UM47 whole entry, looked up): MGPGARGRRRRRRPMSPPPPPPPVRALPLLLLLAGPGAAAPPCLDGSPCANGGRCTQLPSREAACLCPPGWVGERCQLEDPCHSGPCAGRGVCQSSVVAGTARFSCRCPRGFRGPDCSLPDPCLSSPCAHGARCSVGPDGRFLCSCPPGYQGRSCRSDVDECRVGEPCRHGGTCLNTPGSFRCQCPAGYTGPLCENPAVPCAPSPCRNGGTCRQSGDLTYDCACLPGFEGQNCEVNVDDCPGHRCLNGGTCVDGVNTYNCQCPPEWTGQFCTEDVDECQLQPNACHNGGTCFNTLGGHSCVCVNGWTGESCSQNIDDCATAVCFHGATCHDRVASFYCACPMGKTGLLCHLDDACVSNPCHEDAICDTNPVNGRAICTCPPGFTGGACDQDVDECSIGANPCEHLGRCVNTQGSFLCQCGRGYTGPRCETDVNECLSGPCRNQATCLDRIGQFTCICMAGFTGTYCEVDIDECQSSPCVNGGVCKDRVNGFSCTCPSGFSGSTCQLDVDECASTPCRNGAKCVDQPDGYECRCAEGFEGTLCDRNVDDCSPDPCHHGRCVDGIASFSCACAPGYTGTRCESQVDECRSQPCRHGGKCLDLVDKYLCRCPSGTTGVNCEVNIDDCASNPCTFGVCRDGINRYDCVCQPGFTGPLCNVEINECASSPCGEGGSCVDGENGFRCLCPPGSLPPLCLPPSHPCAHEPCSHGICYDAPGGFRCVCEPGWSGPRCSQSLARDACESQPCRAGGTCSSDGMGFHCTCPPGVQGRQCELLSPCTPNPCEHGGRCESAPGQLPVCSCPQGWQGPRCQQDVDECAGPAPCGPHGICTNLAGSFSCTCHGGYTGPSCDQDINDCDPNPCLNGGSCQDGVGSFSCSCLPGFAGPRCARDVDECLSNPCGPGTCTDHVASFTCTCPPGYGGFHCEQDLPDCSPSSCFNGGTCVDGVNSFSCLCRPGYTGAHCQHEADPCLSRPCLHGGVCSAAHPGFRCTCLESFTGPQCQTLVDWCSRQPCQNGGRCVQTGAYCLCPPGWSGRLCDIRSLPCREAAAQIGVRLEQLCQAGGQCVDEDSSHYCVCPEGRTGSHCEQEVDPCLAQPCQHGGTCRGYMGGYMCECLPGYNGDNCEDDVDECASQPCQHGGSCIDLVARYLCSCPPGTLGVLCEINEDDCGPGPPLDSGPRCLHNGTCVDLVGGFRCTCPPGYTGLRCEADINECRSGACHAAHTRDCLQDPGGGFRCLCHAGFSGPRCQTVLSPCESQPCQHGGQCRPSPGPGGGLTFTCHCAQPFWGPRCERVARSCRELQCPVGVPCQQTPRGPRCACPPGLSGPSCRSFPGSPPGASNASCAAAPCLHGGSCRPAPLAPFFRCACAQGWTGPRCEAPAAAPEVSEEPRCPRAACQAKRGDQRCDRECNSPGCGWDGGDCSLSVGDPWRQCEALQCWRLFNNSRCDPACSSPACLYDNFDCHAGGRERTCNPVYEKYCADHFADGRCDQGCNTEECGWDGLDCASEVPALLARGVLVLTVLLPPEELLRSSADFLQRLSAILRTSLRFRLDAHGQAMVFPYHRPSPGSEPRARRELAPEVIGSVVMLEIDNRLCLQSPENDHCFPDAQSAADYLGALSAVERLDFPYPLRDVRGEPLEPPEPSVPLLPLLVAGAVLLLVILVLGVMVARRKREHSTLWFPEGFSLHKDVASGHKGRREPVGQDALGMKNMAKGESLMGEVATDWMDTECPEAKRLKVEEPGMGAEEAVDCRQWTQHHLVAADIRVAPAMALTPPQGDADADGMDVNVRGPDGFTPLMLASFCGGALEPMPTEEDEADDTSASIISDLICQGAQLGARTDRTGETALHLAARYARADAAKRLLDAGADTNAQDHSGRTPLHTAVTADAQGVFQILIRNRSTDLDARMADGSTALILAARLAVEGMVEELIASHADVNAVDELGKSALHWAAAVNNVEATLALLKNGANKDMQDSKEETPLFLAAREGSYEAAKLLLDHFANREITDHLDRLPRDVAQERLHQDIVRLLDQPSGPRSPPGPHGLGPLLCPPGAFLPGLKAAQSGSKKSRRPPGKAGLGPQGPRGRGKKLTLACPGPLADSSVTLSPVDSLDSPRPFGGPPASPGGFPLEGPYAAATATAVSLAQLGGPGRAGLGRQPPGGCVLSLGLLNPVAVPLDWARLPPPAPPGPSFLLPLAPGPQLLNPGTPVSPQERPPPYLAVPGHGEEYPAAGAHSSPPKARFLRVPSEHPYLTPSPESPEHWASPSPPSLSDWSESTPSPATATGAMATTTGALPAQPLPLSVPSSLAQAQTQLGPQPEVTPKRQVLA

[10] = probe aEGFR binding to arrayed compounds – biochemical, biotinylated probe, 635/667 nm fluorescence, primary screen (AID 1097); conditions: higher = more signal; small-molecule microarray, probe aEGFR, fluorescence unless noted;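 note: probe is a biotinylated anti-EGFR antibody binding compounds printed on slides; score combines fluorescence near 667 nm and signal to noise of each spot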

Structure (SMILES)	composite z-score [1]	z-score [2]	z-score [3]	z-score [4]	composite z-score [5]	z-score [6]	composite z-score [7]	composite z-score [8]	composite z-score [9]	composite z-score [10]
C[C@@H]1Cc2c(cnc3c2CN(C)CC3)CO1	-0.377	-0.0303 (inactive)	-0.591 (inactive)	-0.582 (inactive)	-0.0214	0.262 (inactive)	-0.153	0.603	-0.78	0.0255
C=C(CC1(CNP(=O)(c2ccccc2)c2ccccc2)CC1)c1ccccc1	-0.683	0.0836 (inactive)	1.79 (inactive)	-0.165 (inactive)	1.98	0.0375 (inactive)	-0.0934	-0.682	-0.343	-0.0493
COC(=O)[C@H]1C(=O)c2ccccc2O[C@@](C(=O)OC)(c2ccccc2)[C@@H]1c1ccccc1	-1.47	-0.644 (inactive)	-1.77 (inactive)	0.225 (inactive)	-0.565	0.161 (inactive)	-0.159	-0.054	-1.01	-0.0093
CCOC(=O)[C@H]1CC=C2C(=O)Oc3ccc(Br)cc3[C@@H]21	1.41	-24.8 (active)	-16.2 (active)	-1.8 (inactive)	2.61	-0.369 (inactive)	-0.183	-0.701	0.428	-0.249
CN1CCC(c2ccc(CO)cc2)=CC1c1cccs1 (stereo not given)	-0.534	-0.539 (inactive)	-2.27 (inactive)	2.81 (inactive)	-1.32	0.358 (inactive)	-0.166	0.269	0.245	-0.0828
CCOC(=O)[C@H]1CC=C2C(=O)Oc3ccccc3[C@@H]21	-0.162	-1.73 (inactive)	-5.83 (inactive)	-1.99 (inactive)	1.55	-0.0576 (inactive)	-0.134	-1.09	0.0681	-0.174
COC(=O)[C@H]1[C@@H](O)[C@@]2(O)c3c(OC)cc(OC)cc3O[C@@]2(c2ccc(OC)cc2)[C@@H]1c1ccccc1	0.002	-0.543 (inactive)	-2.36 (inactive)	0.118 (inactive)	0.485	0.449 (inactive)	-0.221	0.782	0.708	-0.0714
COC(=O)C1(C)C=C2C(=C(C)C(=O)C2C)CN1 (stereo not given)	-0.289	0.957 (inactive)	0.437 (inactive)	1.14 (inactive)	-0.132	-1.5 (inactive)	-0.0175	-1	-1.2	-0.139
COC(=O)NCC=Cc1nc(CCC=CC(=O)O[C@H]2CC3CC(=O)O[C@@H](C=CCC(C)C)C[C@@H]4CC[C@H](C)[C@@H](C[C@@H](OC)C[C@H](C2)O3)O4)co1	-1.35	-1.77 (inactive)	-4.74 (inactive)	-0.209 (inactive)	-0.562	0.162 (inactive)	-0.174	-0.593	-2	-0.201
OCc1ccc(C2=CC(C3CC3)N(Cc3sc4ccccc4c3Cl)CC2)cc1 (stereo not given)	1.56	-0.102 (inactive)	-5.01 (inactive)	1.47 (inactive)	1.55	-1.09 (inactive)	-0.0416	0.448	0.68	-0.0493
COC(=O)[C@@]1(Cc2ccccc2)[C@H]2c3cc(C(=O)N(C)C)n(C)c3C[C@H]2CN1C(=O)c1ccccc1	-0.0444	0.16 (inactive)	0.923 (inactive)	0.462 (inactive)	3.35	0.0234 (inactive)	0.402	-0.73	-0.0403	-0.0391
CN1CCC(c2ccc(CO)cc2)=CC1C1CC1 (stereo not given)	0.142	-1.01 (inactive)	-1.39 (inactive)	0.978 (inactive)	-0.183	-0.409 (inactive)	-0.308	0.062	-0.218	-0.154
C[C@@H]1OC=C2[C@@H](O)[C@H]3O[C@H]3C(=O)[C@]23[C@H]1[C@H]1C2=C([C@@H](O)[C@H]4O[C@H]4C2=O)[C@@H]3O[C@@H]1C	-0.259	-0.676 (inactive)	0.585 (inactive)	0.0254 (inactive)	-0.957	-0.101 (inactive)	-0.101	0.195	-0.186	-0.0689
CCCc1cc2c(n1Cc1cccc(Cl)c1)C(C)C1CN(C(=O)c3ccccc3)C(C)(C(=O)OC)C21 (stereo not given)	-0.287	-0.319 (inactive)	0.431 (inactive)	0.282 (inactive)	3.21	-0.449 (inactive)	0.411	-0.146	1.11	0.118
COC(=O)[C@@]1(Cc2ccccc2)[C@H]2c3cc(C(=O)N(C)C)[nH]c3C[C@H]2CN1C(=O)c1ccccc1	-0.94	0.0969 (inactive)	0.8 (inactive)	0.98 (inactive)	0.745	-0.482 (inactive)	-0.0238	-1.23	-0.984	-0.116
C[C@H]1O[C@H]2C3=C(C(=O)[C@@H]4O[C@@H]4[C@@H]3O)[C@@H]1[C@@H]1[C@@H](C)OC=C3[C@@H](O)[C@H]4O[C@H]4C(=O)[C@]312	-1.42	-1.16 (inactive)	-0.568 (inactive)	-0.584 (inactive)	-0.697	-0.529 (inactive)	-0.166	-0.394	-1.62	-0.0238

Structure (SMILES)	composite z-score [1]	z-score [2]	z-score [3]	z-score [4]	composite z-score [5]	z-score [6]	composite z-score [7]	composite z-score [8]	composite z-score [9]	composite z-score [10]
CCCC[C@@H]1C[C@H]1[C@@H](NP(=O)(c1ccccc1)c1ccccc1)c1ccc(Cl)cc1	-0.571	-0.513 (inactive)	-10.8 (active)	0.0654 (inactive)	0.748	-0.412 (inactive)	0.195	-1.67	-0.582	-0.263
CCc1cc2c(nc1CC)CCN(CCC(C)=NOC)C2	0.766	0.259 (inactive)	-1.54 (inactive)	-0.21 (inactive)	0.839	-0.0797 (inactive)	0.327	0.601	0.0855	0.0631
COc1cc2c(cc1O)C(C)N(C)CC2 (stereo not given)	-0.474	0.051 (inactive)	-2.28 (inactive)	-1.65 (inactive)	0.0713	0.891 (inactive)	0.0914	-0.19	-0.245	0.0841
CCCC=C(CCC)[C@@H](NP(=O)(c1ccccc1)c1ccccc1)c1ccccc1	0.905	-0.564 (inactive)	0.652 (inactive)	0.0781 (inactive)	0.732	-0.431 (inactive)	-0.17	1.11	0.474	-0.106
c1ccc(-c2cc3c(nc2-c2ccccc2)CCNC3)cc1	-0.93	0.52 (inactive)	0.538 (inactive)	2.17 (inactive)	-0.908	-0.0201 (inactive)	-0.0831	0.297	-0.73	-0.238
CCCc1cc2c(n1CCO)C(C)C1CN(C(=O)c3ccccc3)C(C)(C(=O)OC)C21 (stereo not given)	-0.147	-0.28 (inactive)	1.08 (inactive)	0.158 (inactive)	2.94	-0.0807 (inactive)	0.851	-0.562	0.386	0.427
CCCc1cc2c(n1Cc1ccc(C)cc1)C(C)C1CN(C(=O)c3ccccc3)C(C)(C(=O)OC)C21 (stereo not given)	0.0451	-1.78 (inactive)	0.625 (inactive)	-0.689 (inactive)	3.08	-0.694 (inactive)	1.02	-0.366	1.11	0.834
CC1N(P(=O)(c2ccccc2)c2ccccc2)CC(O)(c2ccccc2)CC12CC2 (stereo not given)	0.453 and -1.07	0.401 (inactive) and -2.96 (inactive)	0.614 (inactive) and -1.46 (inactive)	0.973 (inactive) and 0.0418 (inactive)	3.87 and 3.05	-0.476 (inactive) and -0.172 (inactive)	0.084 and 0.644	-1.15 and -1.06	-1.14 and -0.154	-0.0565 and 0.174
O=P(c1ccccc1)(c1ccccc1)N1CC2(CC2)CC(O)(c2ccccc2)C1 (stereo not given)	-0.25	-1.51 (inactive)	-1.4 (inactive)	-1.9 (inactive)	3.57	-0.0435 (inactive)	-0.0208	-0.62	0.498	0.066
CN1CCc2nc(CO)c(CO)cc2C1	-0.121	0.909 (inactive)	0.772 (inactive)	1.47 (inactive)	0.277	0.077 (inactive)	-0.0912	0.543	0.765	0.0668
COC(=O)[C@@]1(Cc2ccc(F)cc2)[C@H]2c3cc(C(=O)N(C)C)[nH]c3C[C@H]2CN1C(=O)c1ccccc1	-0.128	0.531 [setting not given] (inactive)	0.0211 [setting not given] (inactive)	0.229 [setting not given] (inactive)	3.23	-0.152 [setting not given] (inactive)	0.153 [setting not given]	-0.512	-0.388	-0.0573 [setting not given]
C=C(CC1(C(C)NP(=O)(c2ccccc2)c2ccccc2)CC1)c1ccccc1 (stereo not given)	0.144	-1.47 (inactive)	-5.37 (inactive)	-3 (inactive)	3.44	-0.74 (inactive)	-0.119	-0.344	0.673	-0.135
COC(=O)[C@H]1[C@H](c2ccccc2)C(=O)[C@]2(O)c3ccccc3O[C@@]12c1ccccc1	-0.371	-1.36 (inactive)	-0.83 (inactive)	-0.713 (inactive)	0.582	0.0043 (inactive)	-0.267	0.372	0.667	-0.12
COc1cc2c(cc1O)C=[N+](C)CC2	-0.592	-1.76 (inactive)	-0.412 (inactive)	-1.25 (inactive)	-0.496	-0.695 (inactive)	0.0571	0.425	-0.102	-0.0967
CCCc1cc2c(n1Cc1ccco1)C(C)C1CN(C(=O)c3ccccc3)C(C)(C(=O)OC)C21 (stereo not given)	0.254	-0.0941 (inactive)	-0.154 (inactive)	0.444 (inactive)	2.03	-0.773 (inactive)	0.849	0.025	1.09	0.337
OCc1ccc(C2=CC(c3cccs3)N(Cc3cccc(OC(F)(F)F)c3)CC2)cc1 (stereo not given)	1.08	-0.583 (inactive)	-3.83 (inactive)	4.58 (inactive)	1.1	0.398 (inactive)	-0.145	0.257	0.0155	-0.1

From PubChem BioAssay
